Screening data deposited in PubChem by National Center for Advancing Translational Sciences (NCATS).
Rows were chosen to be rich in hits. Some 8.7% of all compounds tested hit in one or more screens of this group.
Sfp PPTase inh: Sfp phosphopantetheinyl transferase inhibition | Q9F4F7 | Biochemical Sfp PPTase activity, qHTS | Potency, µM, inactives show largest response in the series, negative = inhibition, actives largely listed as inhibitors | 3.5% of 310,000 active | AID 1490;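 also: the enzyme is Sfp with the accession as filed and its product quenches rhodamine fluorescence; 0% = enzyme reaction without inhibitor and -100% = no enzyme wells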
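Fluorescence-quenching assay: 15 nM Sfp-PPTase preincubated 15 min at room temperature with compound, then 5 uM rhodamine-CoA and 12.5 uM BHQ-2-labelled YbbR peptide added. Fluorescence (ex 525/em 598 nm) read at start and after 30 min; difference gives rate.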
ALOX12 inh: blocks human arachidonate 12S-lipoxygenase; P18054; purified 12hLO, xylenol orange hydroperoxide absorbance; Potency, µM (series often up to 108 µM), without a hit: at the highest dose activity change, negative = inhibition, usual class: inhibitors; 1.1% of 580,000 active; AID 1671190; also: % is scaled to controls: 0 for no effect and ±100 for the full control effect
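Purified human 12hLO at 150 nM in 25 mM Hepes, 0.01% Triton X-100, pH 7.0, preincubated 15 min at room temperature with compound. Reaction started with 40 uM arachidonic acid, 30 min at room temperature. Hydroperoxide measured by Fe-xylenol orange, 573/405 nm absorbance ratio.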
HP1b chromo inh: inhibitors of HP1-beta chromodomain binding to methylated histone tails; P83916; AlphaScreen HP1-beta / biotin-H3K9me3 peptide binding; Potency, µM (doses to about 114 µM), inactives show at the top dose activity change, negative = inhibition, usual class: inhibitors; 0.56% of 390,000 active; also: nearly all actives have a fitted effect of over 70% in size
Target sequence (P83916 whole entry, looked up): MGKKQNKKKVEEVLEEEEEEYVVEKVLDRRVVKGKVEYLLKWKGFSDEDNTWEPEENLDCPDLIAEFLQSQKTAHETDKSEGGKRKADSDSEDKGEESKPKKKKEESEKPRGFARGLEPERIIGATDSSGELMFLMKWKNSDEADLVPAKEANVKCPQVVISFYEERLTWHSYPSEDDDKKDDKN
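AlphaScreen: HP1-beta (50 nM) preformed 30 min with biotin-H3(1-18)K9me3 peptide (50 nM) in PBS pH 7.4, 0.01% Tween-20. Compound added for 30 min at RT, then streptavidin donor/nickel chelate acceptor beads (10 ug/mL) for 30 min.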
G9a block: blocks human histone lysine methyltransferase G9a; G9a H3K9 monomethylation, AlphaScreen, 2 h; Potency, µM (titrated, usually from 102 µM), without a hit: at the highest dose activity, negative = inhibition, actives largely listed as inhibitors; 8.8% of 350,000 active; also: % is scaled to controls: 0 for no effect and ±100 for the full control effect; nearly all actives have a fitted effect of over 75% in size
Target sequence (Q96KQ7 913-1193 limits assumed): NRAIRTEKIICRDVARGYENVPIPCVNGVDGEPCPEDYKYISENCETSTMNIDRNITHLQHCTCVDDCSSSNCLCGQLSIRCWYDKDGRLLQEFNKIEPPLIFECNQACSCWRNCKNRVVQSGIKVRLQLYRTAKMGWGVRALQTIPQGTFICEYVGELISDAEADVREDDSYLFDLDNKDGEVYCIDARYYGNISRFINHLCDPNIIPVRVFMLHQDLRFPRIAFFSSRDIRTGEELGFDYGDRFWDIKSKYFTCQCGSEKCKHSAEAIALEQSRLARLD
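Quantitative HTS format: methyltransferase activity on a biotin-tagged H3K9 peptide is measured by AlphaScreen, using a rabbit anti-monomethyl-H3K9 antibody with streptavidin donor and anti-IgG acceptor beads. Final levels are 20 nM enzyme, 500 nM peptide, 20 uM SAM; 2 h RT.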
JMJD2A Tudor inh: inhibitors of human JMJD2A Tudor domain; AlphaScreen JMJD2A-Tudor / H3K4me3 peptide binding; AID 504339; O75164; Potency, µM (doses to about 114 µM), for the others: at the top dose activity change, negative = inhibition, actives largely listed as inhibitors; 4.4% of 390,000 active; also: % is scaled to controls: 0 for no effect and ±100 for the full control effect; nearly all actives have a fitted effect of over 50% in size
BAZ2B block: BAZ2B (human) inhibition; Potency, µM (titrated, usually from 114 µM), without a hit: at the highest dose activity change, negative = inhibition, usual class: inhibitors; Q9UIF8; AlphaScreen BAZ2B-H3K14Ac peptide displacement; AID 504333; 4.4% of 360,000 active; also: % is scaled to controls: 0 for no effect and ±100 for the full control effect; nearly all actives have a fitted effect of over 60% in size
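BAZ2B (50 nM) with biotin-H3(5-23)K14Ac peptide (50 nM) in PBS pH 7.4, 0.01% Tween-20, preformed 30 min, then compound 30 min at room temperature; top concentration 110uM. AlphaScreen streptavidin donor/nickel chelate acceptor beads (10 ug/mL final), 20 min dark, signal read.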
Numbers without * were called inactive; ? = inconclusive; nt = no result given; [ ] = dose if it differs, or a comment. Calls follow the shape of the dose curve; as a rule, active = well fitted curve in the direction sought with a large enough effect; inconclusive = small, poorly fitted or top-dose-only effect, or another doubt; inactive = no such curve, though single readings can be large; an effect the other way counts as inactive or inconclusive. Potency is read from the fitted curve at half-maximal effect.

SMILES	Sfp PPTase inh	ALOX12 inh	HP1b chromo inh	G9a block	JMJD2A Tudor inh	BAZ2B block
CC(=O)N1CCN(Cc2ccc(OCCCN3CCOCC3)cc2)CC1	nt	10.4%	nt	nt	nt	nt
O=C(NNS(=O)(=O)c1ccc(F)cc1)c1sccc1-n1cccc1	17.4%	-14.9%	33.6%	-5.4%	-9.8%[11.4 µM]	-20.8%
CCc1ccc(OCC(=O)c2ccc3c(c2)N(CCCC(=O)NCC2CCCO2)C(=O)CO3)cc1 (stereo unspecified)	nt	23.7%	nt	nt	nt	nt
CCc1nnc(NS(=O)(=O)c2ccc(N/C=C/C(=O)c3ccc(C)cc3)cc2)s1	7.4%	?	33.8%	39.8µM*	?	50.1µM*
CN1CCC(N(C)CCN(C)C(=O)Nc2ccc(C(F)(F)F)cc2)CC1	nt	-4.5%	nt	nt	nt	nt
O=C1CCCC(O)=C1N=Nc1c(Cl)cc(Cl)cc1Cl	-14.4%	-23.5%	10.1%	8.91µM*	?	50.1µM*
Nc1c(C(=O)N/N=C/c2cccnc2)oc2nc(-c3ccccc3)cc(-c3ccco3)c12	-23.8%	?	29.6%	?	-21.0%	-25.5%
Cc1cc(C(=O)C(C)OC(=O)c2cnccn2)c(C)n1-c1ccccc1 (stereo unspecified)	nt	-2.9%	-11.9%	56.2µM*	?	25.1µM*
Cc1ccc(-n2nc3n(c2=O)CCN([S+](=O)([O-])c2c(C)noc2C)C3)cc1	nt	34.8%	nt	nt	nt	nt
Cc1cc(N2CCC(NCc3nc[nH]c3C)CC2)nc(-c2ccccc2O)n1	nt	77.0%	nt	nt	nt	nt
CC(=O)N1CCN(c2ccc(NCc3cccc(C)c3)cc2)CC1	nt	?	-12.4%	?	?	?
CC(C)(C)n1cnc2cc(NCc3ccc(Br)cc3)ccc21	-13.5%	498.3%	?	50.1µM*	20µM*	31.6µM*
OC1CCN(Cc2nnc(-c3ccccc3Cl)o2)CC1	nt	-4.7%	nt	nt	nt	nt
CC(C)CNC(=O)C1Nc2ccc(C(F)(F)F)cc2C2C=CCC12 (stereo unspecified)	nt	-10.0%	14.2%	nt	-22.1%	nt
CCC1(N2CCN(C(=O)Nc3ccc(Cl)cc3C)CC2)CCN(C(=O)NC)C1 (stereo unspecified)	nt	4.2%	nt	nt	nt	nt
COCCN1C(=O)c2ccccc2N2C(=O)CCC12C(=O)OCc1cc(=O)oc2cc(OC)ccc12 (stereo unspecified)	nt	-0.2%	nt	nt	nt	nt
CN(C)S(=O)(=O)c1ccc(Cl)c(C(=O)Nc2ccccc2[N+](=O)[O-])c1	5.3%	-13.8%	-9.8%	2.8%[59 µM]	-35.0%	-9.5%
Cc1ccc(NC(=O)C2=CC(c3ccc(C)cc3)=NS(=O)(=O)N2C)cc1	14.5%	40.9%	3.0%	39.8µM*	?	0.8%
CCN(CC)CCN(Cc1cc2cc(C)cc(C)c2[nH]c1=O)C(=S)NCc1ccco1	10.1%	24.9%	-14.0%	?	?	-11.9%
O=C(CSc1cccc2cccnc12)OCC(=O)c1ccc(Br)cc1	-24.5%	157.1%	50.8%	-11.3%[0.0925 µM]	-1.4%	-4.4%
COc1ccc(SCC(=O)c2cc(C)c(OC(=S)N(C)C)c(C)c2)cc1	-10.1%	-18.4%	72.4%	39.8µM*	11.7%	5.2%
O=C(O)c1cccc(N2C(=O)/C(=C/c3ccc([N+](=O)[O-])cc3)C=C2c2ccccc2)c1	?	35.5µM*	-25.8%	15.8µM*	25.1µM*	39.8µM*
CCOc1[nH]c(/N=C/c2ccccc2)c(C#N)c1C#N	nt	nt	6.4%	nt	-17.0%	nt
NC(=O)/C(=C\c1ccco1)NC(=O)c1ccco1	nt	-3.6%	nt	nt	nt	nt
O=CN1CCN(C(=O)c2ccccc2F)CC1	16.6%	-2.4%	11.2%	0.2%[59 µM]	-7.1%	nt
SMILES	Sfp PPTase inh	ALOX12 inh	HP1b chromo inh	G9a block	JMJD2A Tudor inh	BAZ2B block
Oc1ccc(C2C[C@H]3CC[C@@H]2C3)cc1O (stereo partly specified)	22.4µM*	?	79.4µM*	1µM*	20µM*	?
CCOCCn1c(Br)nc2c1c(=O)n(C)c(=O)n2C	nt	-8.7%	nt	nt	nt	nt
CCN(CC)CCN1C(=O)C(=O)/C(=C(/O)c2ccc3c(c2)CC(C)O3)C1c1ccc(OC)cc1 (stereo unspecified)	22.1%	?	8.7%	50.1µM*	?	-22.5%
CCn1c2c(c(=O)n3ncc(C(=O)Nc4ccc(OC(F)(F)F)cc4)c13)CN(Cc1ccc(OC)cc1)CC2	nt	?	22.3%[57 µM]	12.6µM*	-11.2%	-4.5%
CCc1ncc(CN2CCCC(C(=O)Nc3cccc(-c4cccc(C)c4)c3)C2)cn1 (stereo unspecified)	9.4%	10.5%	-12.8%	-3.6%	79.4µM*	-18.1%
O=C(NCc1ccco1)C1c2ccccc2Oc2ccccc21	39.8µM*	44.2%	0.7%	?	50.1µM*	-8.8%
N#Cc1nc(-c2cccs2)oc1NCc1ccco1	-12.1%	?	-19.5%	-32.8%[59 µM]	?	?
CCOc1ccc(S(=O)(=O)N2CCN(C(=O)CN3C(=O)NC4(CCCC4)C3=O)CC2)cc1	nt	?	35.0%	31.6µM*	-1.4%	0.4%
O=C(NCc1n[nH]c(=S)n1-c1cccc(Cl)c1)c1ccc(S(=O)(=O)N2CCCC2)cc1	?	?	18.7%	?	89.1µM*	?
CCN(CC)CCNC(=O)c1ccc2c(c1NCCO)C(=O)c1ccccc1C2=O	-12.6%	22.2%	?	39.8µM*	?	39.8µM*
CCOc1ccccc1C(=O)N(Cc1ccc(N(C)C)cc1)Cc1ccco1	nt	-27.8%	?	20µM*	25.1µM*	35.5µM*
O=C1NC2(CCN(C(=O)c3ccccc3F)CC2)Oc2ccccc21	nt	30.1%[176 µM]	nt	nt	nt	nt
COc1ccc(C(=O)N2CCC(N3CCCOC3=O)CC2)cc1	nt	8.9%[6.33 µM]	nt	nt	nt	nt
CC(Sc1ccc2ccccc2n1)C(=O)NC(N)=O (stereo unspecified)	nt	4.7%	nt	nt	nt	nt
Cc1cc(Cl)ccc1OCC(=O)n1cc(C(=O)c2cc(Cl)ccc2O)cn1	22.8%	nt	nt	79.4µM*	nt	-7.9%
